Test results from ChEMBL document CHEMBL1157539, “Thousands of chemical starting points for antimalarial lead identification” (Nature, 2010).

Experiments:
Assay type in all cases: functional
Plasmodium falciparum [1] = assay: GSK_TCMDC: Inhibition of Plasmodium falciparum 3D7 in whole red blood cells, using parasite LDH activity as an index of growth. Test compounds present at 2uM
Plasmodium falciparum [2] = assay: GSK_TCMDC: Inhibition of Plasmodium falciparum Dd2 in whole red blood cells, using parasite LDH activity as an index of growth. Test compounds present at 2uM
HepG2 = assay: GSK_TCMDC: Percent inhibition of human HepG2 cell line. Test compounds present at 10uM.

| SMILES | Inhibition (Plasmodium falciparum [1]) | Inhibition (Plasmodium falciparum [2]) | Inhibition (HepG2) |
| --- | --- | --- | --- |
| CCOc1ccc(-c2nonc2NC(=O)c2ccc(F)cc2)cc1OCC | 100% | 99% | 36% |
| O=C(O)C(F)(F)F.c1cncc(CCNCc2cccc(-c3csc(-c4nc5ccccc5[nH]4)c3)c2)c1 | 100% | 98% | 26% |
| CC(C)c1ncc(-c2ccncc2)c(C2CCC(CNC(=O)c3cccnc3)CC2)n1 (stereo not given) | 89% | 88% | 0% |
| Fc1ccc2[nH]c(-c3cccc(-c4ccc(CNCc5ccccc5)cc4)c3)nc2c1.O=C(O)C(F)(F)F | 100% | 89% | 27% |
| COc1ccc2ncc(F)c(CCN3CCC(NCc4cc(C)c5c(c4)OCCO5)CC3)c2n1.Cl | 100% | 67% | 20% |
| O=C(/C=C/c1cccc(Cl)c1)NCCCCCN1CCC(c2c[nH]c3ccccc23)CC1 | 89% | 17% | 46% |
| Cl.NC1=NC(Cc2ccccc2)N(c2ccc(Cl)cc2)C(N)=N1 (stereo not given) | 93% | 4% | 21% |
| Cl.O=C(/C=C/c1ccc(Cl)c(Cl)c1)N1CCC(CCN2CCC(c3c[nH]c4cnccc34)CC2)CC1 | 100% | 100% | 93% |
| COc1ccc(CNCc2ccccc2)cc1-c1ccc(OC)c(S(=O)(=O)NCCN2CCCC2)c1.O=C(O)C(F)(F)F | 100% | 55% | 14% |
| CC[C@H](C)CNC(=O)c1cncc(-c2ccc(CNCCCc3ccccc3)cc2)c1.O=C(O)C(F)(F)F | 100% | 99% | 19% |
| CO/C(=C\C=C\c1cc2cc(Cl)c(Cl)cc2[nH]1)C(=O)NC1CC2CCCC(C1)N2C (stereo not given) | 93% | 51% | 42% |
| O=C(Nc1ccc(-c2nc3ccccc3[nH]2)cc1)c1cncc(Br)c1 | 95% | 49% | 35% |
| COc1ccc2nc3cc(Cl)ccc3c(NCCNCC(O)CO)c2n1.Cl (stereo not given) | 100% | 100% | 12% |
| O=C(Nc1ccc(Cl)cc1)N[C@H]1CCN(CCCCCNC(=O)C2CC2c2ccc(Cl)c(Cl)c2)C1 (stereo not given in full) | 96% | 1% | 24% |
| CN1CCC(c2cc3c(cc2Br)CCN3C(=O)Nc2ccc(-c3ccncc3)c(Cl)c2)CC1 | 91% | 0% | 26% |
| Cc1cccc2nc(-c3ccc(-c4ccc(CN5CCN(CCO)CC5)cc4)s3)[nH]c12.O=C(O)C(F)(F)F | 92% | 47% | 34% |
| CN(C)CCOc1cc(NC(=O)Nc2ccc(-c3ccccc3)cc2)ccc1I | 100% | 45% | 9% |
| CCCCCCOc1ccc(/C(N)=N\Cc2ccccc2)c2c1CCCC2.Cl | 96% | 35% | 62% |
| Cc1ccc2c(c1)c(C1CCN(C(=O)c3ccc([N+](=O)[O-])o3)CC1)cn2C | 97% | 76% | 0% |
| CC(CN)OCn1cnc2c(N)ncnc21.Cl (stereo not given) | 95% | 3% | 17% |
| O=C(/C=C/c1ccc(Cl)c(Cl)c1)N1CCN(C(=O)Nc2cccc(C(F)(F)F)c2)CC1 | 99% | 100% | 53% |
| Fc1ccc2[nH]c(-c3ccc(-c4ccc(CNCCN5CCNCC5)cc4)s3)nc2c1.O=C(O)C(F)(F)F | 96% | 2% | 24% |
| Nc1nc(N)c2cc(NS(=O)(=O)c3ccc(-c4ccccc4)cc3)ccc2n1 | 100% | 54% | 7% |
| COc1ccc(Cl)cc1S(=O)(=O)Nc1cccc(CCN2CCC(N3CCCCC3)CC2)c1 | 100% | 9% | 33% |
| Fc1ccc2[nH]c(-c3ccc(-c4cccc(CN5CCC(CCN6CCCCC6)CC5)c4)cc3)nc2c1.O=C(O)C(F)(F)F | 100% | 100% | 96% |
| Cc1cc(N2CCCC2)nc(Nc2ccc(NC(=O)c3cccc(F)c3)cc2)n1 | 97% | 28% | 39% |
| COc1ccc(C(=O)C2CC2CN(C)CCC(O)c2ccc(Cl)c(Cl)c2)cc1 (stereo not given) | 94% | 86% | 24% |
| Clc1ncnc2scc(-c3ccc(Br)cc3)c12 | 95% | 96% | 0% |
| COc1ccc(CNCc2cccc(-c3cccc(-c4nc5cc(F)ccc5[nH]4)c3)c2)cc1.O=C(O)C(F)(F)F | 100% | 55% | 18% |
| Cc1cc(-c2cccc(CNC3CCCC3)c2)ccc1S(=O)(=O)NCCN1CCCC1.O=C(O)C(F)(F)F | 81% | 7% | 38% |
